Source: ChEMBL document CHEMBL4513216, “Probing the Open Global Health Chemical Diversity Library for Multistage-Active Starting Points for Next-Generation Antimalarials” (ACS Infect Dis, 2020)
Out of some 68,000 compounds screened, about 2,700 (4%) showed an effect of 50% or more. The full list was thinned out, with strong results kept by preference.

tested on: Plasmodium berghei; test: Screen against P. berghei liver stage (PbLuc), transformed with Luciferase, at 2uM; type: functional, HepG2; settings: tested at 2 uM

SMILES | INHIBITION [%]
Cc1cc(C(=O)N(C)CC(F)(F)C(F)(F)F)ccc1-n1cncn1 | 49.78
CCN1CCN(C2CCN(Cc3ccc(Cl)s3)CC2)C1=O | 18.52
Nc1ncc(-c2ccc(C(F)(F)F)cc2)c(C2CCCNC2)n1 (stereo not drawn) | -10.58
COc1ccsc1C(=O)Nc1cc(CN2CCOCC2)ccc1C | 37.63
c1cc(CN2CCC3(CC2)COC(COCC2CC2)C3)ccn1 (stereo not drawn) | 55.57
CCc1cc(N2CCCNCC2)n2nc(C)c(C)c2n1 | 14.23
Cc1ccc(SCCCNC(=O)c2cn(C3CCC(N)CC3)nn2)cc1 (stereo not drawn) | 18.63
CC(C)NC(=O)Nc1ccc(CNCc2cccc(C#N)c2)cc1 | -68.26
Cc1nc(COC[C@]23COC[C@H]2CN(Cc2ccoc2)C3)cs1 | 18.57
COc1ncccc1CN1CCn2c(Cn3cncn3)cnc2C1 | -47.72
O=C(C1CCCCO1)N1CCc2ncnc(NCc3ccon3)c2CC1 (stereo not drawn) | 59.58
CNC(=O)C(C)(C)NC(=O)c1cc(COc2cccc(C(C)=O)c2)[nH]n1 | -8.74
CN(C)CC(=O)N1Cc2nc(C(=O)NCc3ccncc3)oc2C1 | 52.08
COc1cc(Cl)ccc1CNC(=O)N1CCC(n2cncn2)CC1 | 70.27
Cn1cc(C(=O)N2CC[C@@H]3[C@@H]2CCN3Cc2ccccc2)cn1 | 28.85
CC1CCN(S(=O)(=O)N2Cc3ccccc3C[C@H]2C(N)=O)CC1 | 21.37
Cn1ncc(C(=O)O)c1C(=O)Nc1nc2ccc(Br)cc2s1 | 3.27
Cc1cnn(CC2CCCN2C(=O)c2ccc(C(N)=O)cn2)c1 (stereo not drawn) | 40.29
O=C(CCCc1ccccn1)N1CCCC1c1noc(C2CC2)n1 (stereo not drawn) | 30.91
CN(Cc1ccco1)C[C@H]1OC[C@@H]2CCN(Cc3nccs3)C[C@@H]21 | -13.27
Cn1cc(C(=O)NCc2cn3c(n2)CN(Cc2ccncc2)CC3)cn1 | 12.38
O=C(NC[C@]12COC[C@H]1CN(Cc1ccncc1)C2)c1ccco1 | -5.65
NC(=O)NC1(C(=O)N2CCc3c(Cl)cccc3C2)CCCCC1 | 42.2
Cc1ccccc1-c1cc(NC(=O)NC2CCC(O)CC2)n(CCO)n1 (stereo not drawn) | 14.82
CCCS(=O)(=O)N1CCC2(CC1)CCn1c(-c3cnn(C)c3)cnc12 | 18.05
N#Cc1ccc(OC2CCN(C(=O)c3ccc(Br)o3)CC2)nc1 | -2.43

SMILES | INHIBITION [%]
CCn1ccnc1CN(C)c1nc(-c2ccc(Cl)cc2)nc2c1CNC2 | 5.28
O=C(CCNc1ncccn1)NCc1ccc(Br)s1 | 64.22
COc1c(C)cnc(CNC(=O)CCOCc2ccccc2)c1C | 65.76
O=C(NC1CCN(c2ccccc2Br)C1)c1c[nH]nn1 (stereo not drawn) | 53.81
CCOC(=O)N(C)C1CCN(Cc2cnc3ccccn23)CC1 | 2.26
COc1c(CNC(C)C(=O)NC2CCCC2)c(C(C)C)nn1C (stereo not drawn) | 3.59
COc1cccc(C(=O)N2CC[C@@H]3[C@H](CC2)N(C)CCS3(=O)=O)c1 | -14.21
CCN1CCN(S(=O)(=O)c2cc(C)c(Cl)cc2Cl)CC1 | 26.09
CC(NCc1cccnc1)c1cc2c(cc1Br)OCCO2 (stereo not drawn) | 52.83
Cc1cc(C)n(C2CCCN(C(=O)CCCc3ccccn3)C2)n1 (stereo not drawn) | -5.15
Cc1c(C(=O)N2CC(C)(C)C2(C)C)nnn1-c1cccc2cnccc12 | -107.15
N#CCCN(C(=O)CN1CCCC1c1cccs1)c1ccccc1F (stereo not drawn) | -13.06
Cn1cc(CN2CCC(F)(F)C3(CCN(c4ncccn4)C3)C2)cn1 (stereo not drawn) | 11.54
CCc1nnc(CN(CC)C(=O)C2CC(=O)N(C3CC3)C2)o1 (stereo not drawn) | 10.02
CC(CNC(=O)CCCn1cncn1)N1CCc2ccccc2C1 (stereo not drawn) | -48.63
O=C(C1CC=CC1)N1C[C@H]2CN(Cc3ccncc3)C(=O)[C@H]2C1 | 30.57
CC(C)c1nc2c(n1C)CCN(CC(=O)Nc1ccncc1)C2 | -14.17
CC(=O)NCCNC(=O)Nc1ccc(C)cc1OCc1ccccc1 | 3.22
Cc1nc(C)n(C2CCCN(C(=O)CCCOc3ccccc3)C2)n1 (stereo not drawn) | -17.71
CN1CCN(CCc2ncnn2-c2ccc3c(c2)OCO3)CC1 | 65.76
O=C(NCc1nnc2n1CCC2)N1CCC2(CCCCC2)CC1 | 26.74
CC(C)n1nc(CN2CCOCC2)c2c1CN(Cc1ccsc1)C2 | 72.91
COc1ccc(NC(=O)c2ccccc2NCc2ncnn2C)cc1 | -25.35
Cc1nc(=O)c(CC(=O)N2C[C@H]3CC[C@@H](C2)N(CC2CCC2)C3)c[nH]1 | 68.39
Cc1nn(C)c(Cl)c1C1CCCN1C(=O)c1cc[nH]n1 (stereo not drawn) | 47.57
COc1c(C)cnc(CN(C)C2CCCCC2)c1C | 11.8

SMILES | INHIBITION [%]
O=C(C1=CCCC1)N1CCC[C@]2(C[C@@H](OCc3ccccn3)CO2)C1 | 3.72
CC(c1ccc(F)c(F)c1)N1CCN(Cc2nccn2C)CC1 (stereo not drawn) | 62.13
C[C@@H](NCc1cccc(Cl)c1)c1onc(-c2ccc(F)cc2)c1C(=O)O | 37.54
CCn1cc(NC(=O)NCC(O)c2ccccc2)cn1 (stereo not drawn) | 20.28
CSc1ccc(NCC(=O)NCC(=O)N2CCCC2)cc1F | -30.18
Cc1nnc(CN2CCCC2c2ccc(Cl)c(Cl)c2)o1 (stereo not drawn) | -107.58
COc1ccc(F)cc1S(=O)(=O)N1CCC(Oc2ccc(Cl)cn2)CC1 | 54.73
COCC1CN(CC2CC2)Cc2nn(CC3CC3)cc21 (stereo not drawn) | 11.34
Cc1c(C2=NS(=O)(=O)N(C)C(C(=O)Nc3ccc(Br)cc3)=C2)cnn1C | 22.84
Cc1ccc(CNC(=O)Cn2c(=O)c3cccnc3n2C)cc1F | 16.93
COc1cnc(CSc2nnc(C)s2)cc1OCC(=O)NC1CCCC1 | -8.85
COc1ccc2c(c1)CCCN(C(C)C(=O)NC(N)=O)C2 (stereo not drawn) | 6.92
c1cnc2nc(N3CCCC3c3nnc4n3CCCCC4)ccc2n1 (stereo not drawn) | 2.06
CC(C(=O)NC1CCN(C)CC1)n1nc(C(F)(F)F)c(Cl)c1C1CC1 (stereo not drawn) | -4.77
COc1cn(-c2ccccc2)nc1C(=O)NCCN1CCCC(C)C1 (stereo not drawn) | 66.2
CC(C)(C)CN1CC(COc2ccccc2)Oc2ccncc2S1(=O)=O (stereo not drawn) | 14.96
Cc1ccc(-c2cc(CS(=O)(=O)NC3CCCNC3=O)on2)cc1 (stereo not drawn) | 42.79
c1coc(CN2CCC(c3ccc4c(c3)OCO4)CC2)c1 | -8.85
O=C(c1cccnc1)N1CCN(c2ccnc3ccsc23)CC1 | 4.52
N#Cc1ccc(CNCC2CCN(CCO)CC2)cc1 | 1.07
CNC(=O)CN1CCCC1c1ccccc1Br (stereo not drawn) | 1.9
O=C(NCc1cc[nH]n1)NC1CCCN(c2ncccn2)C1 (stereo not drawn) | 12.8
CN(CC(=O)N1CCC(Oc2ccc(C(F)(F)F)cn2)CC1)S(C)(=O)=O | 17.26
CCS(=O)(=O)N1CCC(Nc2c(F)cc(C#N)cc2F)CC1 | 55.17
CC1CCC(NC(=O)Nc2ccc(CC(=O)N(C)C)cc2)CC1 (stereo not drawn) | 35.5
CC(C)c1nccn1C1CCCN(C(=O)c2ccc3nncn3c2)C1 (stereo not drawn) | 72.31

SMILES | INHIBITION [%]
Cc1cc(CN2Cc3ccccc3CC2c2nnc(C)o2)on1 (stereo not drawn) | 21.91
CS(=O)(=O)CCc1ncnn1-c1ccc(F)c(Cl)c1 | 19.38
CCN1CCN(C(=O)c2ccc(=O)n(C)c2)c2ccccc21 | -22.63
Cc1cc(NC(=O)CNC2CCc3ncnn3C2)no1 (stereo not drawn) | 8.42
CSC1=Nc2c(cnn2-c2cccc(Cl)c2)C2=NCCCN12 | 18.15
COc1ccccc1OCCC(=O)NCc1ncc(C)c(OC)c1C | 40.51
Cc1cc(C)n2ncc(CN3C[C@@H](O)[C@H](Oc4ccccc4)C3)c2n1 | -0.44
CC(C)C(CNC(=O)CCn1cncn1)N1CCc2ccccc2C1 (stereo not drawn) | 16.98
CN(C)CCNC(=O)c1cnc2c(c1)nc(-c1ccccc1Cl)n2C | -1.73
COCCN(Cc1ccoc1)S(=O)(=O)c1ccc(F)c(C)c1 | -10.1
Cc1cc(CN2CCN(C(=O)NCc3c(C)noc3C)CC2)on1 | 70.27
CCCn1ncc(C2CC(=O)NCc3nc4sc(C)cn4c32)c1C (stereo not drawn) | 55.36
Cc1nnc(CN(Cc2ccc(Cl)c(Cl)c2)C(C)C)o1 | 55.36
Cn1cc(CN2CC[C@@H](NS(C)(=O)=O)[C@@H]2Cc2cccnc2)cn1 | -28.13
CC(=O)N1CC2(CCCC2)c2ccccc21 | 3.01
O=C(NC1CCC1)c1n[nH]c2c1CNCC2 | -29.3
CN(CCc1cccs1)CCc1nccs1 | 55.25
COc1ccc(NC(=O)NCC(O)c2ccc(F)cc2F)c(OC)c1 (stereo not drawn) | 47.72
COc1ccnc(N2CCC(=O)N(CC3CC3)C(C(C)C)C2)n1 (stereo not drawn) | -61.87
Cc1nc(C)c(C(=O)NCCNc2ncccc2C(F)(F)F)s1 | -90.65
CCc1nc(CN2CCCC(NCc3nc(C)c(C)o3)C2)no1 (stereo not drawn) | 36.73
Cc1[nH]ncc1C(=O)N(CC(C)C)CC(O)c1ccc(F)cc1 (stereo not drawn) | 25.65
COCCNC1(c2ccc(Cl)cc2)CCOCC1 | 60.9
Cc1cnc2c(S(=O)(=O)NC(=O)C(C)OCC3CC3)cccc2c1 (stereo not drawn) | 28.97
CCC1=NN2C(=N)C(=Cc3cccn3-c3ccc(Cl)cc3)C(=O)N=C2S1 | -3.11
